Sfp inh = qHTS Assay for Inhibitors of Bacillus subtilis Sfp phosphopantetheinyl transferase (PPTase) | 3.5% of 310,000 active | 4'-phosphopantetheinyl transferase ffp (Bacillus subtilis), Q9F4F7 | Biochemical Sfp PPTase activity, qHTS | Potency, µM, without a hit: largest response in the series, negative = inhibition, most hits filed as inhibitors;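 further: the enzyme is Sfp with the accession as filed and its product quenches rhodamine fluorescence; potency means the concentration at half of the fitted maximal effect; 0% = enzyme reaction without inhibitor and -100% = no enzyme wells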
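Step 1, compound plus 15 nM Sfp-PPTase, 15 min, room temperature. Step 2, add rhodamine-CoA (5 uM) and BHQ-2-YbbR (12.5 uM). Step 3, read 525/598 nm fluorescence at 0 and 30 min.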
Tau fluor cs = Counterscreen qHTS for Inhibitors of Tau Fibril Formation, Fluorescence Polarization | tau K18 P301L Alexa594 fluorescence, heparin fibrillization | Potency, µM (series often up to 57.7 µM), without a hit: at the highest dose activity change, negative = decrease | 0.93% of 280,000 active | AID 1463, 2008; further: potency means the concentration at half of the fitted maximal effect; nearly all actives have a fitted effect of over 55% in size
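Human K18 P301L tau (15 uM unlabeled plus 0.24 uM Alexa 594-labeled, final) in 100 mM sodium acetate pH 7 was mixed with compound and 20 uM heparin and incubated 6 hr at 37 C.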
Tau fibril ThT = qHTS for Inhibitors of Tau Fibril Formation, Thioflavin T Binding; Microtubule-associated protein tau (Homo sapiens), P10636; recombinant tau K18 P301L (four-repeat tau fragment), heparin-induced fibrillization, ThT fluorescence; Potency, µM (highest dose often 57.4 µM), for the others: top-dose activity, negative = inhibition, most hits filed as inhibitors; 2.1% of 270,000 active; AID 1460, 2008; further: potency means the concentration at half of the fitted maximal effect; nearly all actives have a fitted effect of over 55% in size
Target sequence (P10636 561-689 P618L limits assumed): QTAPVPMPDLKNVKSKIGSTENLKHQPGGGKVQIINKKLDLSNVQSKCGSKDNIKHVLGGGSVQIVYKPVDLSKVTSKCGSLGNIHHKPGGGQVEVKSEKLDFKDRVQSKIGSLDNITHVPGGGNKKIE
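Tau K18 P301L fragment (15 uM unlabeled plus 0.24 uM Alexa 594-labeled) in 100 mM sodium acetate pH 7 with compound, fibrillization induced by 20 uM heparin for 6 hr at 37 C. Thioflavin T (30 uM) added, fluorescence read after 1 hr (ex 450, em 510 nm).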
Coupling enz = qHTS Assay for Inhibitors of Fructose-1,6-bisphosphate Aldolase from Giardia Lamblia: Coupling assay counterscreen | activity change, negative = inhibition, % at 58.2 µM, hits read low | AID 2472, 2010 | 0.67% of 290,000 active | coupling enzyme system counterscreen, AmpLite Red fluorescence; in the data active means activity change below about -30%
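Counterscreen of the coupled detection system alone, without aldolase: glyceraldehyde-3-phosphate coupling enzymes plus AmpLite Red readout. Compounds at 57.5 uM final, 10 min RT preincubation, 20 min RT reaction, fluorescence 525/598 nm.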
Tau fibril FP = qHTS for Inhibitors of Tau Fibril Formation, Fluorescence Polarization; Microtubule-associated protein tau (Homo sapiens), P10636; K18 P301L tau heparin fibrillization, Alexa594 FP, 6 h; 0.39% of 280,000 active; Potency, µM (titrated, usually from 57.7 µM), inactives show at the top dose activity, negative = inhibition, usual class: inhibitors; further: potency means the concentration at half of the fitted maximal effect; nearly all actives have a fitted effect of over 55% in size
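Human tau K18 […] P301L fragment, 15 uM unlabeled plus 0.24 uM Alexa 594-labeled tau (final), with compound and 20 uM heparin in 100 mM sodium acetate pH 7; 6 hr at 37 C, then Alexa 594 FP read.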
Numbers without * were called inactive; ? = inconclusive; . = no result given; ! = a repeat was not active; [ ] = remark or other dose. In the library only some 5.2% were active in any assay of this set; here they are far more common. Unless noted, the call rests on the fitted dose curve; in most records, active means well fitted curve in the direction sought with a large enough effect; inconclusive means small, poorly fitted or top-dose-only effect, or another doubt; inactive means no such curve, though single readings can be large; an effect the other way counts as inactive or inconclusive. Unless noted, on the % scale 0 is the no-effect control and ±100 the full control effect.

SMILES	Sfp inh	Tau fluor cs	Tau fibril ThT	Coupling enz	Tau fibril FP
C/C(=N\NC(=O)c1ccc(-c2ccccc2)cc1)C1C(=O)c2ccccc2C1=O	4%	-11%	-11%	1	5%[2.34 µM]
Cc1ccc(/C=N/Nc2nncn2N)cc1	40µM*	.	.	2	.
O=C(/C=C/C#Cc1cccc(NS(=O)(=O)c2ccccc2)c1)NO	-16%	.	.	-9	.
COc1ccc(OC)c(NC(=O)CN(C)S(=O)(=O)c2ccc(C(=O)N3CCOCC3)s2)c1	.	-8%	8%	.	?
CCCCCCCCCCCCCCCCn1cc[n+](C)c1	22µM*	-16%	?	0	11%
CCCCn1c(SCC(=O)N2CCOCC2)nc2ccccc2c1=O	-8%	.	.	1	.
O=C(Nc1cccc(C(F)(F)F)c1)N1CCC(CN2CCCCCC2)CC1	.	0%	-11%	.	-1%
O=C(Nc1ccn(Cc2c(F)c(F)c(F)c(F)c2F)n1)c1cccc(Cn2cc([N+](=O)[O-])cn2)c1	?	-24%	2%	1	4%
CN(c1ccccc1)c1ccc(/C=C(\C#N)c2nnc3n2CCCCC3)cc1[N+](=O)[O-]	-9%	?	14µM*	1	1%
COCCN(CC(=O)NC1CCCCC1)C(=O)/C=C/C(=O)c1ccc(OC)cc1O	0%	-5%	-4%	0	-6%[2.34 µM]
COc1cccc(CNC(=O)C2CCC(CNS(=O)(=O)c3ccc(Br)s3)CC2)c1 (stereo not drawn)	.	-19%	-6%	.	1%
CCCn1c(SCC(=O)Nc2ccccc2N2CCCCC2)nc2c1c(=O)n(C)c(=O)n2C	35µM*	-3%	-4%	1	0%
CN(C(=O)COC(=O)c1ccc2c(c1)NC(=O)CS2)C1CCS(=O)(=O)C1 (stereo not drawn)	-9%	6%	2%	-2	-1%
Cc1ccc(C(=O)Nc2cccc(C(F)(F)F)c2)cc1NC(=O)c1csc(-c2ccncc2)n1	20µM*	-15%	-11%	7	-9%
CCN(CC)c1ccc(/C=N/NC(=O)c2ccoc2C)cc1	6%	?	10µM*	-11	-3%
c1ccc2c(c1)nnn2Cc1nnc2sc(-c3ccncc3)nn12	40µM*	-8%	-21%	2	4%
COc1cccc(OC)c1OCCN(C)C	8%	1%	-1%	-34*	5%
O=c1[nH]c2ccccc2c2oc(CCl)nc12	6.3µM*	-15%	?	-13	?
O=C(Nc1ccccc1C(=O)O)c1ncn[nH]1	45µM*	4%	-2%	0	-4%
COc1ccc(N2CCC(CNC(=S)Nc3cccc(C)c3)C2)cc1 (stereo not drawn)	-11%	14µM*[quencher]	?	-4	10%
COc1ccc(C(=O)c2oc3ccccc3c2NC(=O)COc2cccc(C)c2C)cc1	.	-8%	0%	.	-11%
COc1ccc(Cc2c3cc(OC)c(OC)cc3cc[n+]2C)cc1OC	79µM*	10%	-3%	-18	1%
O=S(=O)(Nc1c(S(=O)(=O)c2ccccc2)c2nc3ccccc3nc2n1C1CCCCC1)c1ccccc1	-26%	-2%	?	-53*	?
O=C(O)[C@H]1CCCN1	45µM*!	1%	3%	0	-3%
N#Cc1c(NC(=O)CCC(=O)O)sc2c1CCCC2	0%	1%	0%	9	3%
SMILES	Sfp inh	Tau fluor cs	Tau fibril ThT	Coupling enz	Tau fibril FP
COc1ccccc1C(=O)N1CCC(N2CCN(c3ccccc3OC)CC2)CC1	89µM*	-16%	-18%	-2	-5%
Nc1n[nH]c(=S)n1-c1ccc(Cl)cc1	16µM*	-20%	?	1	?
Cc1nn(C)c2c1c(-c1ccccc1)cc(=O)n2CC(=O)NC(C)c1ccccc1 (stereo not drawn)	.	-10%	?	.	-3%
Cc1cc(C)n(-c2nc3ccccc3nc2Nc2ccc(N(C)C)cc2)n1	.	18µM*[quencher]	?	.	?
CN(C)S(=O)(=O)Nc1ccc(-c2cn3ccsc3n2)cc1	.	-6%	-11%	.	0%
COc1cc(-c2nc3cnccn3c2Nc2ccc3c(c2)OCCO3)ccc1O	-10%	?	?	0	9%
COc1ccc2[nH]cc(CCNc3ncnc4ccc(-c5ccccc5C#N)cc34)c2c1	15%	14µM*[quencher]	?	0	14%
CC(=O)N1C(=O)/C(=C2\SC(=S)N(c3c(C)n(C)n(-c4ccccc4)c3=O)C2=O)c2ccccc21	-28%	-16%	?	-40*	-15%
Cc1c2cnn(-c3ccccc3)c(=O)c2c(C)n1C(C)C(=O)Nc1ccccc1C(F)(F)F (stereo not drawn)	.	-13%	-7%	.	-4%
CCN(CC)S(=O)(=O)c1ccc2c(c1)N(CC(=O)N1CCN(c3ccc(Cl)cc3)CC1)C(=O)CO2	.	-9%	-7%	.	-2%
CC1=Nc2ccccc2/C1=C/c1nc(-c2ccc(C)s2)oc1O	-5%	5µM*[quencher]	2.8µM*	0	4%
Cc1cc(/C([O-])=C(/C(=S)Nc2ccccc2)[n+]2ccccc2)c(C)n1-c1ccccc1	-10%	-18%	?	-1	-4%
CCCOc1ccc(Cc2nn3c(=O)/c(=C/c4ccco4)sc3nc2=O)cc1	50µM*	-23%	?	0	-11%
CCCn1c(C)nc2c(N3CCCN(Cc4ccccc4)CC3)nc(C)nc21	19%	-7%	-6%	0	4%
CCOc1ccc(-n2c(=O)c3c(C)c(C)sc3n(CC(=O)C(C)(C)C)c2=O)cc1	.	-28%	-18%	.	-11%
O=c1cc(O)c2sc(Nc3ccc(Cl)c(F)c3)nc2[nH]1	?	?	16µM*	2	13µM*
COc1ccc(-c2nnc(SCC(=O)N(C)Cc3ccccc3)o2)cc1OC	.	-22%	10%	.	?
Cc1ccc(-c2ccc(/C=C3\SC(N4CCOCC4)=NC3=O)o2)cc1	40µM*	?	13µM*	-5	-5%
CC1(C)CCCN(C(=O)c2ccc3c(c2NCCO)C(=O)c2ccccc2C3=O)C1	-17%	?	14µM*	-2	18%
CCc1ccc(S(=O)(=O)Nc2cccc(-c3ccc(N4CCC(C)CC4)nn3)c2)s1	.	-10%	8%	.	-4%
